In the library only some 12% were active in any assay of this set; here they are far more common.
G9a block – qHTS Assay for Inhibitors of Histone Lysine Methyltransferase G9a; Histone-lysine N-methyltransferase EHMT2 (Homo sapiens), Q96KQ7; G9a H3K9 monomethylation, AlphaScreen, 2 h; Potency, µM (titrated, usually from 102 µM), for inactives: top-dose activity, negative = inhibition, usual class: inhibitors; 350,000 tested, 8.8% active; AID 504332, 2011; further: on the % scale 0 is the no-effect control and ±100 the full control effect; nearly all actives have a fitted effect of over 75% in size
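G9a (20 nM) was preincubated 15 min with compound, then reacted 2 h at room temperature with 500 nM biotin-H3K9 peptide and 20 µM SAM. Monomethyl-H3K9 detected by AlphaScreen using anti-H3K9me1 antibody.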
L3MBTL1 block – qHTS Assay for the Inhibitors of L3MBTL1. AID 485360, 2010. Lethal(3)malignant brain tumor-like protein 1 (Homo sapiens), Q9Y468. 230,000 tested, 0.66% active. Potency, µM (titrated, usually from 57.1 µM), for inactives: at the top dose activity, negative = inhibition, most hits filed as inhibitors. AlphaScreen L3MBTL1–H3K9me1 peptide binding; further: on the % scale 0 is the no-effect control and ±100 the full control effect; nearly all actives have a fitted effect of over 60% in size
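L3MBTL1 (50 nM) pre-complexed 30 min with biotinylated H3(1-15)K9me1 peptide (75 nM), then compounds added for 30 min at room temperature; AlphaScreen streptavidin donor/nickel chelate acceptor beads (10 ug/mL final) read after 30 min dark incubation.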
JMJD2A Tudor inh – qHTS Assay for Inhibitors of JMJD2A-Tudor Domain. Lysine-specific demethylase 4A (Homo sapiens), O75164. AlphaScreen JMJD2A-Tudor / H3K4me3 peptide binding. Potency, µM (titrated, usually from 114 µM), without a hit: top-dose activity change, negative = inhibition, usual class: inhibitors. 390,000 tested, 4.4% active. AID 504339, 2011; further: on the % scale 0 is the no-effect control and ±100 the full control effect; nearly all actives have a fitted effect of over 50% in size
HP1b chromo inh – HTS for Inhibitors of HP1-beta Chromodomain Interactions with Methylated Histone Tails | Chromobox protein homolog 1 (Homo sapiens), P83916 | AlphaScreen HP1-beta / biotin-H3K9me3 peptide binding | Potency, µM (doses to about 114 µM), inactives show at the top dose activity change, negative = inhibition, usual class: inhibitors | 390,000 tested, 0.56% active; further: nearly all actives have a fitted effect of over 70% in size
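AlphaScreen: HP1-beta (50 nM) preformed 30 min with biotin-H3(1-18)K9me3 peptide (50 nM) in PBS pH 7.4, 0.01% Tween-20. Compound added for 30 min at RT, then streptavidin donor/nickel chelate acceptor beads (10 ug/mL) for 30 min.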
BAZ2B block – qHTS Assay for Inhibitors of BAZ2B. 360,000 tested, 4.4% active. Bromodomain adjacent to zinc finger domain protein 2B (Homo sapiens), Q9UIF8. AlphaScreen BAZ2B-H3K14Ac peptide displacement. Potency, µM (doses to about 114 µM), without a hit: top-dose activity change, negative = inhibition, most hits filed as inhibitors; further: on the % scale 0 is the no-effect control and ±100 the full control effect; nearly all actives have a fitted effect of over 60% in size
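Multi-concentration screen (max 110 uM) measuring displacement of acetylated histone H3 peptide from BAZ2B by AlphaScreen, using 50 nM protein, 50 nM peptide and 10 ug/mL streptavidin donor plus Ni-chelate acceptor beads.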
Sfp PPTase inh – qHTS Assay for Inhibitors of Bacillus subtilis Sfp phosphopantetheinyl transferase (PPTase); Biochemical Sfp PPTase activity, qHTS; Potency, µM, inactives show largest response in the series, negative = inhibition, usual class: inhibitors; 310,000 tested, 3.5% active; AID 1490, 2009;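 further: the enzyme is Sfp with the accession as filed and its product quenches rhodamine fluorescence; 0% = enzyme reaction without inhibitor and -100% = no enzyme wells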
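Compounds were incubated with enzyme (final 15 nM) for 15 min at room temperature before substrate addition started the reaction. Fluorescence at 525 nm excitation, 598 nm emission was recorded immediately and after 30 minutes.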
* hit, by the source's call; ? = inconclusive; · = not tested or not shown; ! = repeats disagree; [ ] = another dose, or the depositor's remark. The call rests on the fitted dose curve; in most records, active means well fitted curve in the direction sought with a large enough effect; inconclusive means small, poorly fitted or top-dose-only effect, or another doubt; inactive means no such curve, though single readings can be large; an effect the other way counts as inactive or inconclusive. Potency means the concentration at half of the fitted maximal effect.

SMILES	G9a block	L3MBTL1 block	JMJD2A Tudor inh	HP1b chromo inh	BAZ2B block	Sfp PPTase inh
CC1=CC2=NC(=O)/C(=C\c3cccn3CCOc3cc(C)cc(C)c3)C(=N)N2O1	40µM*	-4%	?	-10%	?	?
O=C(C[n+]1cc(Br)cc(Br)c1)c1cccc([N+](=O)[O-])c1	-111%[59 µM]	-2%	-27%	20%	50µM*	-12%
CCc1ccc(NC(=O)c2cnn(-c3c(C)cccc3C)c2C2CCNCC2)cc1	-40%[59 µM]	·	-3%	36%	7%[57.1 µM]	·
Cc1ncc(CO)c2c1OC(C)(C)OC2	-2%	2%	-13%	20%	10%	4%
O=c1[nH]n(-c2ccccn2)c(=O)c2ccccc12	?	-1%	79µM*	-21%	·	-6%
Cc1ccc(NS(=O)(=O)c2ccc3[nH]c4c(c3c2)CCCCCC4)cc1	?	·	?	-5%[57 µM]	40µM*	·
Brc1ccc(-c2cn3cc(Cc4ccccc4)sc3n2)cc1	6%[59 µM]	·	-14%	21%	2%[57.1 µM]	·
OCC[C@@H]1C[C@H](O)[C@@H](O)[C@@]2(CCc3ccccc3CO2)O1	45µM*	-1%	-10%	28%	-6%	-10%
CCOc1ccc(C(=O)NCCS(=O)(=O)N2CCN(c3ccccc3F)CC2)cc1OCC	1%[59 µM]	·	-1%	20%[57 µM]	7%	·
CCOC(=O)Cn1c(=O)n(-c2ccccc2OC)c2nc(-c3ccc(C(C)C)cc3)nc(C(N)=O)c21	3%[59 µM]	·	-18%	19%[57 µM]	-39%	·
COCCCNC(=S)N/N=C/c1ccc(O)cc1	7%	-3%	-16%	42%	-18%	3%
Cc1cccc2nc(-c3ccco3)c(Nc3ccc4c(c3)OCO4)n12	35µM*	·	45µM*	?	20µM*	?
Cn1c(=O)oc2cc(S(=O)(=O)N3CCCC(C(=O)Nc4ccc(Br)cc4F)C3)ccc21 (centres undefined)	-19%[59 µM]	·	-8%	30%	-1%	·
CCCCNC(=O)CN1CCN(c2ccc(NC(=O)c3ccc(OC)cc3)cc2C(=O)O)CC1	-4%[59 µM]	·	?	16%	-3%	·
CCOC(=O)c1c(NC(C)=O)sc2c1CCC(C=NCCCN(CC)CC)=C2Sc1ccccc1	·	·	?	-30%	·	·
O=C(Nc1nc(-c2ccc(F)cc2)cs1)C1CCN(C(=O)c2ccc(F)cc2)CC1	35µM*	-13%	-23%	11%	0%	·
N#CC1=C(S)N(c2ccc(F)cc2)C(c2cccs2)NC1=O (centres undefined)	16µM*	·	-20%[57.1 µM]	38%	5%	56µM*
CCOc1ccc(-c2nnc(N)s2)cc1	12%[59 µM]	9%	-9%	21%	8%	8%
COc1ccccc1N1CCN(C(=O)c2ccc3c(c2)N(Cc2ccccc2)C(=O)c2ccccc2S3(=O)=O)CC1	-5%[59 µM]	·	-15%	22%	-25%	·
CCCCN(c1ccccc1)c1ncnc2c1cnn2-c1ccc(Cl)cc1	17%[59 µM]	·	19%	26%	3%	·
O=c1cc(C(F)(F)F)[nH]c(=S)n1-c1ccccc1	8.9µM*	·	79µM*	?	-26%	35µM*
Cc1[nH]c(=O)[nH]c(=O)c1Sc1ccccc1[N+](=O)[O-]	56µM*	·	-12%	32%	-6%	11%
Cc1c(NC(=O)CSc2ccc(Cl)cc2)c(=O)n(-c2ccccc2)n1C	?	·	-21%	43%	26%	14%
CCn1cc(C(=O)NCc2ccccn2)c(=O)c2cc(F)c(N3CCN(C)CC3)cc21	0.45µM*	·	-10%	23%	-1%	20%
c1ccc(-c2ccc(C3=Nn4c(Cn5nnc6ccccc65)nnc4SC3)cc2)cc1	8.9µM*	-14%	?	16µM*	6%[57.1 µM]	28µM*
SMILES	G9a block	L3MBTL1 block	JMJD2A Tudor inh	HP1b chromo inh	BAZ2B block	Sfp PPTase inh
Cc1ccsc1C1NC(=O)c2c(sc3c2CCN(C)C3)N1 (centres undefined)	40µM*	·	?	?	-7%	5%
O=C(CSc1ncccc1C(=O)Oc1ccccc1Cl)Nc1ccccc1Cl	-5%[59 µM]	·	-5%	23%	22%	·
COc1ccc(C(=O)O)c(O)c1OC	·	·	·	·	·	9%
Cc1sc(-n2cccc2)c(C(C)NC(=O)Nc2cccc(C(F)(F)F)c2)c1C (centres undefined)	-3%[59 µM]	·	-1%	38%	0%	·
CCc1ccc(-n2c(=O)c3c4c(sc3n(CC(=O)N3CCC(C)CC3)c2=O)CCC4)cc1	4%[59 µM]	·	-22%	17%	1%	·
CCCc1cc(=O)[nH]c(=S)[nH]1	-48%[12.7 µM]	4%	-12%	41%	-1%	50µM*!
CCN1CCCC1CNC(=O)c1cc(OC)c(OC)c(OC)c1 (centres undefined)	-5%[59 µM]	·	5%	29%	11%	13%
Cc1cc(/C=N/Nc2nc(N)ncc2[N+](=O)[O-])c(C)n1-c1ccccc1F	28%[59 µM]	·	·	·	-13%	50µM*
O=C(CC1(O)C(=O)Nc2ccccc21)c1cccc(-n2cccc2)c1 (centres undefined)	?	-5%[11.4 µM]	?	0%	50µM*	4%
Cn1c(O)c(N=Nc2ccc(F)cc2)c2ccccc21	25µM*	-22%	-31%	?	-3%	-27%
COc1ccc(CCNC(=O)CSc2ccsc2[N+](=O)[O-])c(OC)c1	?	-11%	-29%	21%	-29%	11%
NC(=O)C1CCN(c2nc(-c3ccccc3F)cs2)CC1	1%[12.7 µM]	-10%	-30%	12%	?	·
CCCCC(=O)Nc1ccc(OCc2cc(=O)n3c(C)csc3n2)cc1	8%[59 µM]	·	-11%	54%	4%	·
O=c1[nH][nH]cc1C=Nc1cc(Cl)ccc1O	?	·	79µM*	33%	14µM*	17%
CC1CCc2c(sc(NC(=O)Cn3nc(C(F)(F)F)c4c3CCCCC4)c2C#N)C1 (centres undefined)	?	31%	-19%	-35%	23%	50µM*
[O]=[Bi][O][Bi]=[O]	0%[59 µM]	·	·	·	·	-2%

High-throughput results (PubChem)
